# Source: PubChem BioAssay (National Center for Advancing Translational Sciences (NCATS))
# ELG1 DNA repair – qHTS screen for small molecules that inhibit ELG1-dependent DNA repair in human embryonic kidney (HEK293T) cells expressing luciferase-tagged ELG1; Potency, µM (titrated, usually from 46.1 µM), for the others: at the top dose activity change, negative = inhibition, hits mostly inhibitors; HEK293T ELG1-luciferase reporter, luminescence, 16 h; DNA damage induced by 5-fluorouridine; AID 504467, 2011; 330,000 compounds, 2.3% hits; note: % is set by controls: 0 for no effect and ±100 for the full control effect; nearly all actives have a fitted effect of over 55% in size
#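 Luminescence from the luciferase reporter, measured 30 min after ONE-Glo reagent at room temperature, was the read-out. Beforehand, 2,000 cells per well were exposed for 16 hr at 37 °C to 5-fluorouridine together with compound or vehicle.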
# SW480 rereplic – A quantitative high throughput screen for small molecules that induce DNA re-replication in SW480 colon adenocarcinoma cells; SW480 DNA re-replication, Hoechst DNA content imaging, 48 h; Potency, µM (highest dose often 46.1 µM), for the others: at the highest dose re-replication activation, actives largely listed as activators; 340,000 compounds, 1.8% hits; note: % of control where 0% means no effect; nearly all actives have a fitted effect of over 55% in size
#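 DNA re-replication was detected as more nuclei of elevated Hoechst intensity after 48 hr exposure to compound (23 nL pinned per well of 250 cells).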
# KB-3-1 tox – qHTS assay for MDR1-selective chemotherapeutics: Primary screen using the parental adenocarcinoma cell KB-3-1 | KB-3-1 viability, CellTiter-Glo ATP luminescence, 72 h | Potency, µM (highest dose often 46.1 µM), most hits filed as cytotoxic | 400,000 compounds, 1.4% hits | AID 1347075, 2019; note: % is set by controls: 0 for no effect and ±100 for the full control effect; nearly all actives have a fitted effect of over 60% in size
#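 Cells are dispensed, compounds pinned in, plates held at 37 °C for 72 h, then CellTiter-Glo is added and luminescence read after 10 minutes. Cell line: parental KB-3-1 in phenol-red-free DMEM, 10% FBS.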
# KB-V1 cytotox – qHTS assay for MDR1-selective chemotherapeutics: Primary screen using the drug-selected MDR subline cells KB-V1. KB-V1 MDR cells viability, CellTiter-Glo, 72 h. Potency, µM (highest dose often 46.1 µM), most hits filed as cytotoxic. 400,000 compounds, 3.4% hits. AID 1347076, 2019; note: % is set by controls: 0 for no effect and ±100 for the full control effect; nearly all actives have a fitted effect of over 60% in size
#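 qHTS viability screen in drug-selected KB-V1 MDR cells: 72 h compound treatment at 37 degrees C, ATP luminescence end point.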
# MCF10A rereplic – A quantitative high throughput screen for small molecules that induce DNA re-replication in MCF 10a normal breast cells. MCF 10A DNA re-replication, Hoechst nuclear intensity, 48 h. Potency, µM (highest dose often 46.1 µM), for the others: at the highest dose activity, positive = re-replication, usual class: activators. 350,000 compounds, 2.9% hits. AID 624296, 2012; note: % of control where 0% means no effect; nearly all actives have a fitted effect of over 50% in size
# An asterisk follows results filed as active; i = inactive; ? = inconclusive; . = no result given; [ ] = remark or other dose. A selection: hits, their analogues and other compounds. The true share with any hit is near 8.2%. Calls come from the whole dose curve; as a rule, active = well fitted curve in the direction sought with a large enough effect; inconclusive = small, poorly fitted or top-dose-only effect, or another doubt; inactive = no such curve, though single readings can be large; an effect the other way counts as inactive or inconclusive. Potency is the fitted concentration of half-maximal effect.
SMILES,ELG1 DNA repair,SW480 rereplic,KB-3-1 tox,KB-V1 cytotox,MCF10A rereplic
Cc1ccc2[nH]c(=O)c(CN(Cc3ccc4c(c3)OCO4)Cc3nnnn3C3CCCC3)cc2c1,.,?,i,18.4µM*,?
Cc1cc(C(=O)CSc2nc3ccc(Cl)cc3[nH]2)c(C)n1C,-8.7%,-3.0%,i,20.6µM*,-2.3%
CC1(C)C2CCC1(CS(=O)(=O)Nc1ccccc1)C(=O)C2 (centres undefined),-1.2%,-0.3%,i,i,-23.5%
COc1ccc(C)c2sc(N(Cc3cccnc3)C(=O)C3CCCCC3)nc12,.,.,i,i,.
CC(=O)c1ccc(N2CCN(S(=O)(=O)c3ccc4[nH]c5c(c4c3)CCCC5)CC2)cc1,.,.,i,i,.
COc1cc2c(cc1CNC[C@H]1O[C@@H](n3cnc4c(N)ncnc43)[C@H](O)[C@@H]1O)OCO2,7.7%,-2.5%,i,i,-3.5%
COc1cccc(-c2cc(C(=O)N3CCN(c4ncccn4)CC3)c3ccccc3n2)c1,?,-30.9%,i,?,14.6µM*
CC(C)CC(=O)Nc1ccc(S(=O)(=O)Nc2cc3c(cc2N2CCOCC2)n(C)c(=O)c(=O)n3C)cc1,.,.,i,i,.
CC(NC(=O)c1ccc2ccccc2n1)c1ccc(Br)cc1 (centres undefined),-2.6%,?,?,i,23.1µM*
CCCC1NC(=O)c2cccnc2-n2c1nc1ccc(OC)cc1c2=O (centres undefined),.,.,i,i,.
CCN(CC)S(=O)(=O)c1ccc(NC(=O)c2cc(=O)[nH]c3ccccc23)cc1,?,-4.5%[1.84 µM],i,i,-0.2%
CCCCn1c(=O)[nH]c(=O)c2c1nc(-c1ccc(-c3ccccc3Br)o1)n2CCOC,2.59µM*,4.6%,i,?,?
COc1ccc(-c2cc3c(nn2)-c2ccccc2C3=O)cc1,?,12.3%,?,7.31µM*,-24.9%
Cn1c(Cl)c(C(=O)Nc2ccc(Cl)cc2)c2ccccc21,14.7%,21.9%,8.2µM*,20.6µM*,11.2%
COc1cccc(C(=O)NCCS(=O)(=O)N2CCCCCC2)c1,23.8%,2.0%,i,11.6µM*,0.6%
COc1ccc(N2CCN(C(=O)c3cc(N4C(=O)C5C6CCC(C6)C5C4=O)ccc3Cl)CC2)cc1 (centres undefined),?,-74.9%,?,4.61µM*,-51.6%
COc1cc(C(=O)NCCOc2cc(C)cc(C)c2)c(Br)c(OC)c1OC,-26.3%,?,i,10.3µM*,?
CCCCCCn1c(NCC)nc2c1c(=O)n(C)c(=O)n2C,5.8µM*,-1.5%,?,?,0.6%
CCOC(=O)C1=CCN(S(=O)(=O)c2ccccc2)C1c1ccc(Cl)cc1 (centres undefined),.,.,i,i,.
Cc1cccc2cc(CN(Cc3ccco3)C(=O)NC3CCCCC3)c(=O)[nH]c12,7.31µM*,14.5%,i,3.66µM*,10.4%
CCc1ccc(N(C(=O)c2snc(C(N)=O)c2N)C(C(=O)NC2CCCC2)c2ccco2)cc1 (centres undefined),?,?,?,23.1µM*,6.51µM*
CCOC(=O)N1CCC(N(CCCOC)C(=O)Nc2cccc(OC)c2)CC1,-6.9%,-3.2%,i,i,3.1%
CCCC1(c2ccccc2)NC(=O)N(CC(=O)c2[nH]c(C)c(C(=O)OCC)c2C)C1=O (centres undefined),18.4µM*,10.9%,?,23.1µM*,26.4%
O=C1Nc2ccc3c(c2C1=Cc1cc2c(cc1Br)OCO2)OCO3,.,18.4µM*,5.17µM*,?,5.17µM*
O=C(Nc1ccccc1C(=O)O)c1ccc(NC(=O)C2CCCCC2)cc1,1.8%,-32.9%,i,i,2.8%
SMILES,ELG1 DNA repair,SW480 rereplic,KB-3-1 tox,KB-V1 cytotox,MCF10A rereplic
O=C(CN(Cc1ccc(F)cc1)C(=O)CNS(=O)(=O)c1ccc(Cl)cc1)NCC1CCCO1 (centres undefined),10.9%,2.1%,i,i,3.3%
CC(C)OCC(O)CN1CCN(CCN2C(=O)c3cccc4cccc(c34)C2=O)CC1 (centres undefined),-0.6%,?,i,i,?
CCc1ccc(NC(=S)Nc2cccc3cnccc23)cc1,?,6.3%,?,20.6µM*,1.6%
O=C(c1ccc(Br)cc1)c1cc([N+](=O)[O-])ccc1N1CCOCC1,?,0.581µM*,i,4.61µM*,?
CCN(CC(=O)Nc1ccc(NC(C)=O)cc1)C(=O)c1ccccc1SCC(=O)N1CCCC1,-20.7%,-2.1%,i,i,8.7%
Cc1nn(-c2ccccc2)c2c1CC(=O)Nc1ccccc1-2,.,1.46µM*,0.651µM*,1.64µM*,1.3µM*
CN(C(=O)C1CCCCC1)C1(C)CCS(=O)(=O)C1 (centres undefined),10.8%,-303.6%,i,i,-19.5%
COc1ccc(-c2ccnc(-c3ccc(O)cc3)n2)cc1,?,8.2µM*,5.8µM*,7.31µM*,2.06µM*
Cc1nc2c(C)cccc2c2c1CCN2c1ccccc1F,-16.7%,-0.7%,i,i,?
Cc1ccc(-c2nc(NC(=O)c3nn(C)cc3[N+](=O)[O-])sc2C)cc1C,9.2µM*,1.46µM*,?,14.6µM*,?
CC(C)(C)NC(=O)c1ccc(COc2ccc(Cl)cc2Cl)o1,?,6.0%,?,13µM*,?
Cc1ccnc(N2CCCC(C(=O)Nc3ccc(C)c(C)c3)C2)n1 (centres undefined),-22.2%,-7.0%,i,i,16.4µM*
Nc1c(Cl)ncnc1N/N=C/c1cccnc1,3.1%,-56.7%,i,i,3.66µM*
CCCCn1c(=NC(=O)c2c(-c3c(F)cccc3Cl)noc2C)c(C(=O)OCC)cc2c(=O)n3ccccc3nc21,.,.,i,i,.
CCCCOc1ccc(C(=O)NCC(=O)OCCCOC(=O)CNC(=O)c2ccc(OCCCC)cc2)cc1,.,.,i,i,.
CCCCCN(CCCCC)c1ccc(/C=C/c2ccnc3ccccc23)cc1,.,.,i,?,.
O=C(/C=C/c1ccc(C(F)(F)F)cc1)Nc1cccc([S+](=O)([O-])Nc2ccccc2F)c1,.,.,i,i,.
CCc1nnc(NC(=O)/C=C/c2ccco2)s1,?,-11.1%,i,i,-2.3%
COc1ccc(-c2csc3ncnc(N4CCN(S(=O)(=O)c5ccc(Cl)s5)CC4)c23)cc1,8.2µM*,-571.0%,?,?,4.0%
CCn1c2ccccc2c2cc(/C=N/NC(=O)c3ccc(O)cc3)ccc21,?,?,?,20.6µM*,?
COc1ccc(C(=O)Nc2ccccc2[N+](=O)[O-])cc1S(=O)(=O)N1CCOCC1,?,18.4µM*,.,.,?
CCCCc1ccc(NC(=S)Nc2ccc(Nc3ccc(OC)cc3)cc2)cc1,?,?,?,16.4µM*,20.6µM*
COC(=O)c1cc(NC(=O)Cc2coc3cc(OC)ccc23)cc(C(=O)OC)c1,16.4µM*,-0.6%,i,i,0.3%
